# Experimental data reported in the supplement of paper PMC3334620.
# The full ranking holds about 33,000 sequences; the median of “E-score (-0.5 to 0.5)” is about -0.036, and the highest 2% start at about 0.37. The sample as a whole holds a higher share of the highest values than the screen did.
# Molecular target: T1, Yer064c (UniProt P40041)
# T1 sequence: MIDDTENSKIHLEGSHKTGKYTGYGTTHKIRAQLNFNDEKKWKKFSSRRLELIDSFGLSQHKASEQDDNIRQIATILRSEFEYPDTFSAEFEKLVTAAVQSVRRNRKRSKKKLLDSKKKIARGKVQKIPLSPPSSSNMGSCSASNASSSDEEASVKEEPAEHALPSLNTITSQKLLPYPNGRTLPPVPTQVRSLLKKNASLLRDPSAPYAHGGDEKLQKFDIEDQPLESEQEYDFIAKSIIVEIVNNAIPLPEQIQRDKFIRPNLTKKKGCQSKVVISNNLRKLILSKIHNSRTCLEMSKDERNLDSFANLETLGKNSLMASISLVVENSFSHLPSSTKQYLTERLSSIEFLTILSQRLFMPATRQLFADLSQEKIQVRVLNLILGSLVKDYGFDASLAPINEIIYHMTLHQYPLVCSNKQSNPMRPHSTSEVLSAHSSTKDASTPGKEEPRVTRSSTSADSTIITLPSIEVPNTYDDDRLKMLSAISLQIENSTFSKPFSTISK
# Assay: PBM E-score (8-mer binding enrichment) (E-score (-0.5 to 0.5)); higher = stronger / more preferred TF binding
# Conditions: protein concentration: 200 nM; construct: GST-full length
# Outline: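 Bound GST-tagged yeast transcription factors, applied at about 100-200 nM to double-stranded universal all-10-mer Agilent arrays, were detected with fluorescent anti-GST. Scans were normalised with masliner. A modified Wilcoxon-Mann-Whitney statistic, the E-score, was assigned to each ungapped eight-base word pooled with its reverse complement by the Universal PBM Analysis Suite.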
row,Sequence,PBM E-score
1,GGACTAAA,0.331
2,AGCGAGTG,0.0737
3,CGCAGTCA,0.422
4,AAGGCATA,-0.129
5,CATCATTC,0.0981
6,AGGCTACC,-0.0969
7,CAGACTTC,-0.103
8,CTTGTGAC,0.222
9,GACTAGTC,0.408
10,GAGTCTCC,0.419
11,TAATGGCA,-0.172
12,CGAAGCCA,0.0935
13,ACGAATCA,0.404
14,CGAATCAC,0.4
15,CGTCAGGA,-0.0376
16,AAAGAGTC,0.437
17,CAGTCCCC,-0.225
18,TCTAGACA,0.128
19,GAAAATAA,0.133
20,CCTTGGAA,-0.185
21,GCTTGCCC,-0.427
22,AGCATTAA,0.0916
23,GTTCAAGA,0.0547
24,GCGCAGGA,-0.0398
25,AGTCACTG,0.457

row,Sequence,PBM E-score
1,CGTAATCC,-0.0532
2,CTTTAGTC,0.416
3,AGAGTCCA,0.262
4,CGGTTACC,0.0378
5,GAATCATC,0.48
6,TCGACTCA,0.435
7,AAAACGGT,-0.155
8,CCGCTAGC,-0.334
9,ATCAATCA,0.381
10,GCAGTCAA,0.281
11,AGTCTTAA,0.387
12,AGCGACTA,0.391
13,GGCCGGAA,-0.146
14,AGGATTCG,-0.0455
15,ACCAGCGG,-0.133
16,AAAATATA,0.102
17,CAGTCGGC,0.122
18,ACGATAAC,-0.0162
19,AGTCAGCG,0.453
20,AACACCAT,-0.0344
21,GTCCATAA,-0.161
22,CCTATAGC,-0.178
23,ATGCCGTA,-0.0237
24,CATCATAC,0.215
25,ATTAGTGA,0.219

row,Sequence,PBM E-score
1,ACGCCGCT,-0.119
2,CACTCTTA,-0.016
3,CAACGTAC,-0.0947
4,TGGTCACA,0.103
5,AATCCTCG,-0.0311
6,CAGTGAAA,0.0766
7,CCGACTCA,0.441
8,GCCATTCA,-0.0419
9,GGCACCCC,-0.215
10,AGACTCCA,0.323
11,ACTCTTCG,0.213
12,ACTCATTA,0.372
13,AGTCAAAC,0.35
14,AGTTAGTC,0.447
15,GGTCATAA,0.081
16,GCGATTGA,0.145
17,CGACTAAC,0.43
18,TGATTACA,0.41
19,GTCCGCAA,0.00032
20,ATTCATTG,0.214
21,AGTGACAC,-0.0262
22,GGGACTTA,-0.0167
23,GCGAATCC,-0.066
24,ATGAGATA,0.0605
25,ACAATGCT,-0.0617

row,Sequence,PBM E-score
1,CACTAAAC,0.108
2,CTGAGAGA,-0.0026
3,GCAACTGC,-0.0982
4,CAGTCCTA,0.183
5,CGTCGCTA,-0.0862
6,CAAAATCC,0.087
7,CGTAATCA,0.42
8,AGATGATA,0.0471
9,CTCTTTGC,-0.0733
10,ATGACTCG,0.491
11,GACCCTGC,-0.262
12,AGAATCGC,0.127
13,CTGACGGA,-0.0463
14,AGTAGCTG,0.0121
15,TAGTCGGA,0.288
16,AGCATGAT,0.26
17,CATCATAA,0.0722
18,AATCGTGC,0.137
19,CGGTCATC,-0.108
20,GGACTTAA,0.188
21,CTCTGGTC,-0.00298
22,CAGGCGGC,0.0353
23,AATCATAT,0.428
24,GGTAATTA,0.0662
25,CTAGTCCC,-0.135

row,Sequence,PBM E-score
1,AGGCAGTC,0.213
2,AACTATGC,-0.153
3,GAAGACCC,-0.0698
4,AAAAACCT,0.111
5,CACTTTAC,0.0259
6,AAATAGTG,0.062
7,TCAAAGCA,0.0603
8,TAATATTA,0.207
9,AGAGACAG,-0.0696
10,ATTTTTCG,0.00581
11,AGGTGACA,-0.0676
12,GAGACATA,0.334
13,ATCCGGGA,-0.104
14,AAATGCCC,-0.188
15,CATGAGTC,0.481
16,ATGCAAGA,0.139
17,AGCCATAG,0.199
18,CGTCATCA,-0.004
19,CATACGAC,0.158
20,AAGTCACT,0.399
21,CGCTTCCA,-0.24
22,ACACTCCG,-0.136
23,TAGTCAAA,0.417
24,CCGCCTGC,0.00718
25,ACAATCAT,0.385

row,Sequence,PBM E-score
1,AAATCAGA,0.158
2,GTGGCATA,-0.194
3,AGAGTCCG,0.212
4,GGTGAAAA,-0.106
5,ACCAGTCC,-0.0297
6,CGCGATAC,-0.206
7,TGCGGTAA,0.0977
8,ACAACGGT,-0.116
9,CAGCTTTA,-0.123
10,CAATCGAC,0.0905
11,CCACCCCA,-0.0763
12,CCACTAGA,-0.195
13,GTAGTAAC,0.0921
14,CCAGACTA,0.208
15,GGGAGTCA,0.477
16,CCTATGAC,0.235
17,CCTCTGCA,-0.264
18,CGCTATTC,-0.0435
19,TACGTCAA,-0.153
20,GAGATTCA,0.238
21,ATCAATCC,-0.0246
22,GTAATCAC,0.413
23,AACTCATC,0.33
24,AGAATCCT,-0.0297
25,CGAGAGTC,0.421

row,Sequence,PBM E-score
1,GAGGACAC,-0.221
2,CACTCTAC,0.0903
3,CTACTGAC,0.177
4,GACGACGA,0.00788
5,ATGACTGC,0.467
6,GGCCTGTA,-0.386
7,AGTTAGTG,0.0232
8,CTGGCATA,-0.0817
9,GTCATGAA,0.308
10,AGTACCAC,0.0908
11,ACAATCAA,0.202
12,AGTCACTC,0.467
13,AACGGTGT,-0.021
14,CCAGTCAG,0.248
15,CAACTCCG,-0.12
16,ATTTAGTC,0.444
17,ATTCGAAG,0.15
18,CACTCATG,0.222
19,AGCAGAGC,-0.137
20,CTTGAGAA,0.136
21,GGCGACCA,-0.416
22,GGTCATGA,0.255
23,GACTCTTA,0.428
